The entries come from a sample that favours the strongest signals as a whole.
Experiments:
Assay in all cases: glycan array binding signal (z-score within array); higher = stronger binding
Settings in all cases: glycan notation: IUPAC condensed, linker removed
[1] = biological target: Fuc(a1-2)Gal(b1-3)GalNAc(b1-3)Gal
How it was run: (§1)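 Glycan array data were curated from 3228 arrays in the Consortium for Functional Glycomics database and kept only where the protein sequence was available. Glycan names were converted to IUPAC-condensed notation, and columns mapping to the same glycan were averaged. The binding signal is a within-array Z-score, averaged across arrays of the same protein sequence at different concentrations or buffers and across linkers. Negative Z-scores can be read as non-binding.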

[2] = biological target: Fuc(a1-2)Gal(b1-3)GalNAc(b1-3)Gal(a1-4)Gal(b1-4)Glc
How it was run: as §1

Fuc(a1-2)Gal(b1-3)GlcNAc = biological target: Fuc(a1-2)Gal(b1-3)GlcNAc
How it was run: as §1

[3] = biological target: Fuc(a1-2)[Gal(a1-3)]Gal(b1-3)GalNAc(b1-3)Gal(a1-4)Gal(b1-4)Glc
How it was run: as §1

[4] = biological target: Fuc(a1-2)[Gal(a1-3)]Gal(b1-3)GlcNAc
How it was run: as §1

[5] = biological target: Fuc(a1-2)[GalNAc(a1-3)]Gal(b1-4)GlcNAc(b1-3)Gal(b1-4)GlcNAc(b1-3)Gal(b1-4)GlcNAc
How it was run: as §1

[6] = biological target: Fuc(a1-2)[GalNAc(a1-3)]Gal(b1-4)[Fuc(a1-3)]GlcNAc
How it was run: as §1

[7] = biological target: Fuc(a1-2)[GalNAc(b1-3)]Gal
How it was run: as §1

Fuc(a1-3)GlcNAc = biological target: Fuc(a1-3)GlcNAc
How it was run: as §1

[8] = biological target: Fuc(a1-3)[Gal(b1-4)]GlcNAc(b1-2)Man
How it was run: as §1

Gal(a1-3)Gal(b1-3)GlcNAc = biological target: Gal(a1-3)Gal(b1-3)GlcNAc
How it was run: as §1

[9] = biological target: Gal(a1-3)Gal(b1-3)GlcNAc(b1-2)Man(a1-3)[Gal(a1-3)Gal(b1-3)GlcNAc(b1-2)Man(a1-6)]Man(b1-4)GlcNAc(b1-4)GlcNAc
How it was run: as §1

[10] = biological target: Gal(a1-3)Gal(b1-4)GlcNAc(b1-3)GalNAc
How it was run: as §1

[11] = biological target: Gal(a1-4)Gal(b1-4)GlcNAc(b1-2)Man(a1-3)[Gal(a1-4)Gal(b1-4)GlcNAc(b1-2)Man(a1-6)]Man(b1-4)GlcNAc(b1-4)GlcNAc
How it was run: as §1

Gal(b1-2)Gal = biological target: Gal(b1-2)Gal
How it was run: as §1

Gal(b1-3)Gal(b1-4)GlcNAc = biological target: Gal(b1-3)Gal(b1-4)GlcNAc
How it was run: as §1

[12] = biological target: Gal(b1-3)GalNAc(a1-3)[Fuc(a1-2)]Gal(b1-4)GlcNAc
How it was run: as §1

[13] = biological target: Gal(b1-3)GlcNAc(b1-2)Man(a1-3)[Gal(b1-3)GlcNAc(b1-2)Man(a1-6)]Man(b1-4)GlcNAc(b1-4)[Fuc(a1-6)]GlcNAc
How it was run: as §1

[14] = biological target: Gal(b1-3)GlcNAc(b1-2)[Gal(b1-3)GlcNAc(b1-6)]Man(a1-6)[Gal(b1-3)GlcNAc(b1-2)Man(a1-3)]Man(b1-4)GlcNAc(b1-4)GlcNAc
How it was run: as §1

Gal(b1-4)Gal = biological target: Gal(b1-4)Gal
How it was run: as §1

Gal(b1-4)GlcNAc = biological target: Gal(b1-4)GlcNAc
How it was run: as §1

[15] = biological target: Gal(b1-4)GlcNAc(b1-2)[Gal(b1-4)GlcNAc(b1-4)]Man(a1-3)[Gal(b1-4)GlcNAc(b1-2)[Gal(b1-4)GlcNAc(b1-6)]Man(a1-6)]Man(b1-4)GlcNAc(b1-4)GlcNAc
How it was run: as §1

[16] = biological target: Gal(b1-4)GlcNAc(b1-3)Gal(b1-4)GlcNAc(b1-3)Gal(b1-4)GlcNAc(b1-3)Gal(b1-4)GlcNAc(b1-2)[Gal(b1-4)GlcNAc(b1-3)Gal(b1-4)GlcNAc(b1-3)Gal(b1-4)GlcNAc(b1-3)Gal(b1-4)GlcNAc(b1-6)]Man(a1-6)[Gal(b1-4)GlcNAc(b1-3)Gal(b1-4)GlcNAc(b1-3)Gal(b1-4)GlcNAc(b1-3)Gal(b1-4)GlcNAc(b1-2)Man(a1-3)]Man(b1-4)GlcNAc(b1-4)[Fuc(a1-6)]GlcNAc
How it was run: as §1

[17] = biological target: Gal(b1-4)GlcNAc(b1-3)Gal(b1-4)GlcNAc(b1-3)Gal(b1-4)GlcNAc(b1-3)Gal(b1-4)GlcNAc(b1-3)Gal(b1-4)GlcNAc(b1-2)Man(a1-3)[Gal(b1-4)GlcNAc(b1-3)Gal(b1-4)GlcNAc(b1-3)Gal(b1-4)GlcNAc(b1-3)Gal(b1-4)GlcNAc(b1-3)Gal(b1-4)GlcNAc(b1-2)Man(a1-6)]Man(b1-4)GlcNAc(b1-4)GlcNAc
How it was run: as §1

[18] = biological target: Gal(b1-4)GlcNAc(b1-3)Gal(b1-4)[Fuc(a1-3)]GlcNAc(b1-3)Gal(b1-4)[Fuc(a1-3)]GlcNAc
How it was run: as §1

Gal3S(b1-3)GlcNAc = biological target: Gal3S(b1-3)GlcNAc
How it was run: as §1

Gal3S(b1-4)Glc6S = biological target: Gal3S(b1-4)Glc6S
How it was run: as §1

[19] = biological target: Gal3S(b1-4)[Fuc(a1-3)]Glc6S
How it was run: as §1

[20] = biological target: Gal3S(b1-4)[Fuc(a1-3)]GlcNAc6S
How it was run: as §1

Gal4S6S(b1-4)GlcNAc = biological target: Gal4S6S(b1-4)GlcNAc
How it was run: as §1

Gal6S(b1-4)GlcNAc = biological target: Gal6S(b1-4)GlcNAc
How it was run: as §1

[21] = biological target: GalNAc(b1-3)Gal(a1-4)Gal(b1-4)GlcNAc
How it was run: as §1

[22] = biological target: GalNAc(b1-3)Gal(a1-6)Gal(b1-4)Glc
How it was run: as §1

GalNAc(b1-4)GlcNAc = biological target: GalNAc(b1-4)GlcNAc
How it was run: as §1

[23] = biological target: GlcNAc(a1-4)Gal(b1-4)GlcNAc
How it was run: as §1

[24] = biological target: GlcNAc(a1-4)Gal(b1-4)GlcNAc(b1-3)Gal(b1-4)[Fuc(a1-3)]GlcNAc(b1-3)Gal(b1-4)[Fuc(a1-3)]GlcNAc
How it was run: as §1

[25] = biological target: GlcNAc(b1-3)Gal(b1-4)GlcNAc(b1-2)Man(a1-3)[GlcNAc(b1-3)Gal(b1-4)GlcNAc(b1-2)Man(a1-6)]Man(b1-4)GlcNAc(b1-4)[Fuc(a1-6)]GlcNAc
How it was run: as §1

Kdn(a2-3)Gal(b1-4)Glc = biological target: Kdn(a2-3)Gal(b1-4)Glc
How it was run: as §1

[26] = biological target: Neu5Ac(a2-3)Gal(b1-3)GlcNAc(b1-3)Gal(b1-4)GlcNAc
How it was run: as §1

[27] = biological target: Neu5Ac(a2-3)Gal(b1-3)GlcNAc(b1-6)GalNAc
How it was run: as §1

[28] = biological target: Neu5Ac(a2-3)Gal(b1-4)GlcNAc(b1-2)Man(a1-3)[Neu5Ac(a2-6)Gal(b1-4)GlcNAc(b1-2)Man(a1-6)]Man(b1-4)GlcNAc(b1-4)GlcNAc
How it was run: as §1

[29] = biological target: Neu5Ac(a2-3)Gal(b1-4)GlcNAc(b1-2)[Neu5Ac(a2-3)Gal(b1-4)GlcNAc(b1-6)]Man(a1-6)[Neu5Ac(a2-3)Gal(b1-4)GlcNAc(b1-2)Man(a1-3)][GlcNAc(b1-4)]Man(b1-4)GlcNAc(b1-4)GlcNAc
How it was run: as §1

[30] = biological target: Neu5Ac(a2-3)Gal(b1-4)GlcNAc(b1-3)Gal
How it was run: as §1

[31] = biological target: Neu5Ac(a2-3)Gal(b1-4)GlcNAc(b1-3)Gal(b1-4)GlcNAc(b1-3)Gal(b1-4)GlcNAc(b1-2)Man(a1-3)[Neu5Ac(a2-3)Gal(b1-4)GlcNAc(b1-3)Gal(b1-4)GlcNAc(b1-3)Gal(b1-4)GlcNAc(b1-2)Man(a1-6)]GalNAc
How it was run: as §1

[32] = biological target: Neu5Ac(a2-3)Gal(b1-4)GlcNAc(b1-3)[Neu5Ac(a2-3)Gal(b1-4)GlcNAc(b1-6)]GalNAc
How it was run: as §1

[33] = biological target: Neu5Ac(a2-3)Gal(b1-4)GlcNAc(b1-6)[Gal(b1-3)]GalNAc
How it was run: as §1

[34] = biological target: Neu5Ac(a2-6)Gal(b1-3)GlcNAc(b1-3)[Gal(b1-4)GlcNAc(b1-6)]Gal(b1-4)Glc
How it was run: as §1

[35] = biological target: Neu5Ac(a2-6)Gal(b1-4)GlcNAc(b1-2)Man(a1-3)[Gal(b1-4)GlcNAc(b1-2)Man(a1-6)]Man(b1-4)GlcNAc(b1-4)GlcNAc
How it was run: as §1

[36] = biological target: Neu5Ac(a2-6)Gal(b1-4)GlcNAc(b1-6)[Gal(b1-3)GlcNAc(b1-3)]Gal(b1-4)Glc
How it was run: as §1

[37] = biological target: Neu5Ac(a2-6)GlcNAc(b1-4)GlcNAc(b1-4)GlcNAc
How it was run: as §1

B1: FimA-N1 (Actinomyces oris) (protein)
chain: MHHHHHHSSGVDLGTENLYFQSNATETPNYGNIKTDATGSLVIHKHLTGGGKDIGTPTGTAQNADDKGPAVEGVVFTAYPITDINLKDPAGWDTISNLSRTGVPDSACANPAAPTLGAHQFGTPKVSPATTKEGLATITEMPVQAYLVCETTTPGDIVQKAKPFVVTIPHPNTAAGADGQWIYDVNVYPKNEAIDVDKTIQAQK
glycan array binding signal (z-score) [1]: 2.83 | glycan array binding signal (z-score) [2]: -0.245 | glycan array binding signal (z-score) (Fuc(a1-2)Gal(b1-3)GlcNAc): -0.136 | glycan array binding signal (z-score) [3]: 0.011 | glycan array binding signal (z-score) [4]: 1.81 | glycan array binding signal (z-score) [5]: -0.23 | glycan array binding signal (z-score) [6]: 0.129 | glycan array binding signal (z-score) [7]: 1.69 | glycan array binding signal (z-score) (Fuc(a1-3)GlcNAc): -0.336 | glycan array binding signal (z-score) [8]: 0.002 | glycan array binding signal (z-score) (Gal(a1-3)Gal(b1-3)GlcNAc): 1.89 | glycan array binding signal (z-score) [9]: -0.21 | glycan array binding signal (z-score) [10]: -0.363 | glycan array binding signal (z-score) [11]: 0.207 | glycan array binding signal (z-score) (Gal(b1-2)Gal): 1.45 | glycan array binding signal (z-score) (Gal(b1-3)Gal(b1-4)GlcNAc): -0.145 | glycan array binding signal (z-score) [12]: -0.448 | glycan array binding signal (z-score) [13]: -0.504 | glycan array binding signal (z-score) [14]: 3.13 | glycan array binding signal (z-score) (Gal(b1-4)Gal): -0.308 | glycan array binding signal (z-score) (Gal(b1-4)GlcNAc): -0.171 | glycan array binding signal (z-score) [15]: -0.483 | glycan array binding signal (z-score) [16]: 1.54 | glycan array binding signal (z-score) [17]: 3.32 | glycan array binding signal (z-score) [18]: -0.434 | glycan array binding signal (z-score) (Gal3S(b1-3)GlcNAc): -0.055 | glycan array binding signal (z-score) (Gal3S(b1-4)Glc6S): 3.06 | glycan array binding signal (z-score) [19]: 1.9 | glycan array binding signal (z-score) [20]: 7.57 | glycan array binding signal (z-score) (Gal4S6S(b1-4)GlcNAc): 0.072 | glycan array binding signal (z-score) (Gal6S(b1-4)GlcNAc): 0.396 | glycan array binding signal (z-score) [21]: 0.521 | glycan array binding signal (z-score) [22]: -0.352 | glycan array binding signal (z-score) (GalNAc(b1-4)GlcNAc): -0.187 | glycan array binding signal (z-score) [23]: -0.509 | glycan array binding signal (z-score) [24]: 0.476 | glycan array binding signal (z-score) [25]: -0.002 | glycan array binding signal (z-score) (Kdn(a2-3)Gal(b1-4)Glc): 0.117 | glycan array binding signal (z-score) [26]: -0.463 | glycan array binding signal (z-score) [27]: 0.079 | glycan array binding signal (z-score) [28]: -0.244 | glycan array binding signal (z-score) [29]: -0.572 | glycan array binding signal (z-score) [30]: -0.466 | glycan array binding signal (z-score) [31]: 2.52 | glycan array binding signal (z-score) [32]: -0.03 | glycan array binding signal (z-score) [33]: -0.173 | glycan array binding signal (z-score) [34]: -0.454 | glycan array binding signal (z-score) [35]: 6.46 | glycan array binding signal (z-score) [36]: -0.313 | glycan array binding signal (z-score) [37]: 0.006
